# D1 ag = human D1 receptor agonism | P21728 | HEK293 T-REx D1 cells, calcium flux, agonist mode | activation, % at 2 µM | 360,000 tested, 1% active | AID 504660; in the data active = activation above about 30%; note: 0% is about no effect
#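 Inducible HEK293 T-REx D1 cells, force-coupled to calcium signalling, were plated at 4000 cells/well with tetracycline and held overnight at 30 C. After no-wash calcium dye loading, compound-evoked calcium rise over 180 s flagged agonists.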
# D1 antagonist = blocks dopamine activation of the human D1 receptor. AID 504652. activity change, negative = inhibition, % at 10 µM. HEK293 TREx D1 cells, calcium flux, dopamine EC80; hits give low values. P21728. 360,000 tested, 3.2% active; in the data active = activity change below about -30%; note: % is set by controls: 0 for no effect and ±100 for the full control effect
#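 Tetracycline-induced HEK293 T-REx cells with force-coupled D1 receptor were loaded with a no-wash calcium dye. Compound was added after a 10 s baseline and read kinetically for 180 s; EC80 dopamine was then added and calcium flux followed another 180 s.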
# DRD3 agonist = D3 dopamine receptor (human) agonism; 410,000 tested, 0.58% active; max activation, %; D3R DiscoveRx beta-arrestin cells, luminescence, 90 min; in the data active = max activation above about 30%; note: 0% is about no effect
# Target sequence (P35462 whole entry, looked up): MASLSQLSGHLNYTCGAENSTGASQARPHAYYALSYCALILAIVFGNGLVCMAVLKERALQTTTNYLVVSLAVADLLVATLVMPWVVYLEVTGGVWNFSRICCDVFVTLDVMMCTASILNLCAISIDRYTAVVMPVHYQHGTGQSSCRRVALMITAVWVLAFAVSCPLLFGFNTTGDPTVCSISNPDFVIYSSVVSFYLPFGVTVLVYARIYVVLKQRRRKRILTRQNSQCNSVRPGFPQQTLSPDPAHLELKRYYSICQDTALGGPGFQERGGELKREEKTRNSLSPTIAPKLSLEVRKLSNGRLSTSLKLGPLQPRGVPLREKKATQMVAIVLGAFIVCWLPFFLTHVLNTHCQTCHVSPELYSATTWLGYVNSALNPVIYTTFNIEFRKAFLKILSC
#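 Agonist mode: compounds and dopamine controls were applied to plated cells for 90 min at 37 degrees C after an overnight attachment at 1500 cells/well. Luminescent read-out followed 30 - 60 minutes at room temperature with DiscoveRx detection reagent.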
# D1 potentiator = human D1 dopamine receptor positive modulation. P21728. HEK293 TREx D1 cells, calcium flux, dopamine EC20 potentiation. potentiation, % at 10 µM. 360,000 tested, 0.036% active. AID 504651; in the data active = potentiation above about 30%; note: 0% is about no effect
# DRD3 antagonist = antagonists of human D3 dopamine receptor; P35462; D3R cells, DiscoveRx beta-arrestin luminescence, antagonist mode; hits give low values; max response, negative = inhibition, %; 360,000 tested, 2.5% active; AID 652054; in the data active = max response below about -50%; inconclusive = no clear call, values can overlap the other calls; note: % is set by controls: 0 for no effect and ±100 for the full control effect
#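 Cells expressing the human receptor were seeded at 1500 cells/well, incubated overnight at 37 degrees C in 5% CO2, then exposed to library compounds with dopamine controls for 90 minutes at 37 degrees C before luminescent detection.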
# * = called active by the depositor; ? = inconclusive; / = no result shown; ! = a repeat was not active. This is a sample that favours compounds with a hit; in the whole collection about 6% have one here.
SMILES,D1 ag,D1 antagonist,DRD3 agonist,D1 potentiator,DRD3 antagonist
CC1CCCCN1CCCNC(=O)c1ccc(Br)cc1 (configuration not stated),7.6,-5.0,-30.5,-2.5,-65.0*
COc1cc(OC)c(NS(=O)(=O)c2ccc3c(c2)NC(=O)CO3)cc1Cl,7.5,-8.4,8.3,-0.9,21.1
Cc1ccc(C)c(N2CCN(CCCNC(=O)c3ccc4nc(CCc5ccccc5)oc4c3)CC2)c1,23.0,2.4,-20.4,0.6,/
Cc1ccc(C)c(OCCn2c(-c3ccc(Cl)cc3)nc3ccccc3c2=O)c1C,2.6,3.6,-4.1,0.1,/
Fc1ccccc1N1CCN(Cc2cnc(Cl)s2)CC1,-0.4,-9.8,49.7*,-4.0,-20.6
COCCCn1c(=N)c(C(=O)NCC2CCCO2)cc2c(=O)n3cc(C)ccc3nc21 (configuration not stated),-2.4,-1.5,3.2,-0.5,/
COc1ccc(-c2cc(C(=O)Nc3c(C(=O)c4ccc(C)c(F)c4)oc4ccccc34)no2)cc1,-1.8,4.7,-15.6,0.1,/
O=[N+]([O-])c1cccc(S(=O)(=O)NCCNS(=O)(=O)c2cccc([N+](=O)[O-])c2)c1,/,/,1.5,/,/
COc1cc(O)c(C(CCN2CCN(c3ccccc3)CC2)c2ccc3c(c2)OCO3)c(OC)c1 (configuration not stated),1.2,-76.3*,-62.6,-13.1,-107.7*
Cc1c(C2(O)CCCCC2)[nH]c2cc(C(F)(F)F)ccc12,/,/,-14.6,/,-11.5
COC(=O)CCCC(=O)Nc1ccc(Br)cc1,2.9,-1.0,0.7,4.8,5.9
CCC(=NN=C(CC)c1ccccc1O)c1ccccc1O,/,/,44.9*,/,27.3
O=C(CCCn1c(=O)c2sccc2n(Cc2c(F)cccc2Cl)c1=O)NCc1ccccc1,1.8,-14.5,-15.8,0.6,/
S=c1[nH]c(-c2ccc(Br)cc2)cn1CCc1ccccc1,3.8,-90.3*,5.2,-6.5,25.1
COc1cc(NC(=O)CN2CCN(c3ccccc3F)CC2)c(C)cc1[N+](=O)[O-],1.1,11.4,-0.1,3.4,1.3
COc1ccc2c(CC(=O)Nc3cccc(S(=O)(=O)N4CCOCC4)c3)coc2c1,0.6,-87.4*,1.5,-11.4,-6.3
COc1ccc(N(CC(=O)NC2CCCCC2)C(=O)CCC(=O)Nc2nc(C)cs2)cc1,5.6,21.4,7.0,5.0,10.5
COc1ccc(CCN2C(=O)c3oc4cc(C)cc(C)c4c(=O)c3C2c2ccc(F)cc2)cc1OC (configuration not stated),-0.1,1.3,-4.7,0.5,/
O=C(C#Cc1ccccc1)c1ccccc1,/,/,-9.3,/,-64.9*
COc1ccc(C(CNC(=O)CNC(=O)c2ccccc2)N2CCCC2)cc1 (configuration not stated),2.6,6.1,-12.9,-1.9,?
COc1ccc(NC(=O)CCC(=O)OCc2ccc(C(=O)Oc3ccc(Cl)cc3)cc2)cc1,3.4,-31.3*,4.9,-6.3,?
Cc1ccc[n+](C(C)C(=O)Nc2ccc(C)c([N+](=O)[O-])c2)c1 (configuration not stated),0.2,7.0,-10.7,-2.2,-70.0*
CCc1ccccc1NC(=O)CSc1ncccc1C(=O)O,-1.1,3.2,0.1,-0.8,/
CCOC(=O)c1cnc2ccc(OC(F)(F)F)cc2c1Nc1ccccc1C(=O)O,-1.0,0.3,30.7*,-4.3,/
Cc1nn(CCC(=O)NNC(=S)Nc2ccc(F)cc2)c(C)c1[N+](=O)[O-],-3.2,3.2,1.7,-6.0,-77.4*
SMILES,D1 ag,D1 antagonist,DRD3 agonist,D1 potentiator,DRD3 antagonist
CCOc1ccc(CNC(=O)CCC(=O)N2CC3CCCN3c3ccccc32)cc1 (configuration not stated),0.9,11.9,-21.1,-0.8,/
Cc1cc(Oc2nc3ccccn3c(=O)c2/C=C(\C#N)C(=O)NC2CCS(=O)(=O)C2)ccc1Cl (configuration not stated),-1.0,-30.0*,2.6,-7.4,2.0
COc1ccccc1N(C)S(=O)(=O)c1ccc(Cl)c(C(=O)OCc2c(C)noc2C)c1,30.8*,-28.9,-2.5,-13.4,3.6
CCOc1cc(C2C(C(=O)c3ccc(C)o3)=C(O)C(=O)N2CCc2ccccc2)ccc1O (configuration not stated),0.4,-5.8,0.0,-0.9,-56.3*
COc1ccc(CCNC(=O)CCS(=O)(=O)c2cc3c(cc2Cl)NC(=O)CO3)cc1OC,1.7,0.2,6.1,-2.9,/
CCCOC(=O)CSc1nnc2ccc3ccccc3n12,1.6,3.2,2.1,-1.5,/
O=C(OCC(=O)c1ccc[nH]1)c1ccc(S(=O)(=O)N2CCCCCC2)cc1,2.4,-6.2,2.8,1.1,-14.5

# High-throughput results (PubChem BioAssay)
